We go through 38 molecules from PubChem BioAssay (NCI).

Compounds without any hit were thinned out: in the full panel of roughly 83,000, 20% have a hit.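 48-hour exposure, single concentration, 96-well plates; percent growth endpoint where 0 means no net growth. Active: below 10.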 A number with no mark means an inactive call. The source made the active and inactive calls.

For the first assay, the system named is OVCAR-8 ovarian. Kind of assay: NCI-60 one-dose screen, 48 h (100 = growth as untreated, 0 = no growth, -100 = all killed). As to conditions: 10 µM unless noted.
Regarding `O=[As](O)(O)c1ccccc1[As](=O)(O)O`, the growth was 99.7%.

With `Clc1ccc(COC(Cn2ccnc2)c2ccc(Cl)cc2Cl)cc1` (stereo not given), the growth was 51.8%.

Take `CN(C)C(=O)Oc1ccccc1`: the growth was 102%. With `CC[C@H](C)[C@H](NC(=O)C12C3C4C1C1C2C3C41NC(C)=O)C(=O)N(C)[C@H](C[C@@H](OC(C)=O)c1nc(C(=O)N[C@@H](Cc2ccccc2)C[C@H](C)C(=O)OC)cs1)C(C)C` (stereo not given in full), the growth was 17%. On to `COc1ccc(C(=O)c2sc3nc4c(cc3c2N)N2CCC4CC2)cc1OC`, for which the growth was 85.7%. In the case of `CCC(CC)CC1(C)CC2(C)CCOC2OO1` (stereo not given), the growth was 102%.

Turning to `ClCCN(CCCl)c1ccc(/C=N\N=C\c2ccc(N(CCCl)CCCl)cc2)cc1`, the growth was 33.8%. On to `CCOC(=O)C(Cc1ccc(N(CCCl)CCCl)cc1)NC(=O)C(CC(C)C)NC(C)=O` (stereo not given), for which the growth is 32.6%. Same read-out and setting: to `CNCc1cccnc1` belongs 103%.

`CCN(CCO)C(Cc1ccccc1)c1ccccc1` (stereo not given): the growth was 109%. Take `C=CCc1cc2c(cc1OCC)OCO2`: the growth was 103%.

With `N#Cc1c(Br)n(C2OC(CO)C(O)C2O)c2ncnc(N)c12` (stereo not given), the growth is 35.2%. `NC(=S)c1cn(C2OC(CO)C(O)C2O)c2ncnc(N)c12` (stereo not given): the growth was 3.53% (active). For `O=P(N1CC1)(N1CC1)N1CCc2ccccc21`, the growth was 103%.

Turning to `Oc1ccc2c3c1OC1[C@@H](O)CC[C@@]4(O)[C@@H](C2)N(CC2CCC2)CC[C@]314` (stereo not given in full), the growth is 104%. `COC(=O)[C@@]1(O)C[C@H]2O[C@]1(C)n1c3ccccc3c3c4c(c5c6ccccc6n2c5c31)C(=O)NC4`: the growth was -43.6% (active). Take `ClCCN(CCCl)c1ccc(OCc2ccccc2)cc1`: the growth is 55.8%.

As to `N#CC1(C#N)C(c2ccc(N(CCCl)CCCl)cc2)OC23CCCCC2C1(C#N)C(=N)O3` (stereo not given), the growth was 80.6%. Still for that read-out and setting: to `COC(=O)[C@@H](C)C[C@H](Cc1ccccc1)NC(=O)c1nc([C@@H](C[C@H](C(C)C)N(C)C(=O)[C@@H](NC(=O)[C@H]2CC(=O)CCN2C)C(C)C)OC(C)=O)sc1C(C)C` belongs 8.46% (active); to `Nc1ccc2c(c1)oc1ccccc12`, 107%.

Consider `CNC(=O)Oc1ccc(C(C)(C)C)cc1OC(=O)NC`, for which the growth was 100%. In the case of `COc1cc2c(cc1OCCCCn1c(-c3cccs3)nc3ccccc31)N=C[C@@H]1CCCN1C2=O`, the growth is -0.203% (active). As to `CC[C@H](C)[C@H](NC(=O)C12C3C4C1C1C2C3C41NC)C(=O)N(C)[C@H](C[C@@H](OC(C)=O)c1nc(C(=O)N[C@@H](Cc2ccccc2)C[C@H](C)C(=O)OC)cs1)C(C)C` (stereo not given in full), the growth is 20.4%. `COc1ccc(N(CC(=O)NCCC[Te]c2ccccc2)C(=O)CCSC2=C(C)C(=O)c3ccccc3C2=O)cc1`: the growth is 8.05% (active). Turning to `NC(=Nc1ccccc1)N[N+](=O)[O-]`, the growth was 119%. The same measure, in the same setting: the figure for `C[S+]1C=Cc2ccccc2C1c1ccc(Cl)cc1` (stereo not given) is 95.2%; for `CC(C)[C@]12O[C@H]1[C@@H]1O[C@]13[C@]1(O[C@H]1C[C@H]1c4c(C(=O)c5ccccc5)oc(OC(=O)c5ccccc5)c4CC[C@@]13C)[C@@H]2O` it is 6.13% (active). The same measure, in the same setting: the figure for `CN(C)CC(C(=O)Cc1ccccc1)c1ccccc1` (stereo not given) is 34%; for `O=C1C=C2C(=CCOC2O)O1` (stereo not given) it is -21.5% (active). `Clc1ccc(N2COOC3(OOC2)C2CC4CC(C2)CC3C4)cc1`: the growth is 46.6%. Same read-out and setting: the figure for `Nc1ccc2c(c1)Cc1cc(Br)ccc1-2` is 107%. As to `O=c1[nH]c2ccc([N+](=O)[O-])cc2c(=O)o1`, the growth is 104%. Consider `CN1CC(CNC(=O)OCc2ccccc2)CC2c3cccc4c3c(cn4C)CC21` (stereo not given), for which the growth is 62.4%. For the molecule `NC(=O)c1c(Br)n(C2OC(CO)C(O)C2O)c2ncnc(N)c12` (stereo not given), the growth was 5.8% (active). As for `Cc1cc(N(CCCl)CCCl)ccc1/C=N\NC(=O)c1ccncc1`, the growth is 61.9%. Turning to `COC(=O)CCC1=C(C)c2cc3[n-]c(cc4nc(cc5[n-]c(cc1n2)c(CCC(=O)OC)c5C)C=C4C)cc3C.[Cd+2]`, the growth was 68.7%.

Take `CCCC(C)C1(CC)C(=O)NC(=O)N(C)C1=O` (stereo not given): the growth was 98.8%. Consider `CC(=O)c1ccc(C(=O)NCC2CCC3(CC2)OOC2(CCCCC2)OO3)cc1`, for which the growth is 84.6%.

The next assay relates to OVCAR-5 ovarian. The description is as above. Conditions: 10 µM unless noted.
Turning to `O=[As](O)(O)c1ccccc1[As](=O)(O)O`, the growth is 92.6%. For the molecule `CN(C)C(=O)Oc1ccccc1`, the growth is 82.4%. Same read-out and setting: the figure for `CC[C@H](C)[C@H](NC(=O)C12C3C4C1C1C2C3C41NC(C)=O)C(=O)N(C)[C@H](C[C@@H](OC(C)=O)c1nc(C(=O)N[C@@H](Cc2ccccc2)C[C@H](C)C(=O)OC)cs1)C(C)C` (stereo not given in full) is 47.8%; for `COc1ccc(C(=O)c2sc3nc4c(cc3c2N)N2CCC4CC2)cc1OC` it is 107%. With `CCC(CC)CC1(C)CC2(C)CCOC2OO1` (stereo not given), the growth was 113%. For the molecule `ClCCN(CCCl)c1ccc(/C=N\N=C\c2ccc(N(CCCl)CCCl)cc2)cc1`, the growth is 107%.

As to `CNCc1cccnc1`, the growth was 114%. Same read-out and setting: to `C=CCc1cc2c(cc1OCC)OCO2` belongs 95.7%; to `N#Cc1c(Br)n(C2OC(CO)C(O)C2O)c2ncnc(N)c12` (stereo not given), 95.5%; to `NC(=S)c1cn(C2OC(CO)C(O)C2O)c2ncnc(N)c12` (stereo not given), -29.6% (active). As to `O=P(N1CC1)(N1CC1)N1CCc2ccccc21`, the growth is 112%. Still for that read-out and setting: to `COC(=O)[C@@]1(O)C[C@H]2O[C@]1(C)n1c3ccccc3c3c4c(c5c6ccccc6n2c5c31)C(=O)NC4` belongs -11.6% (active); to `ClCCN(CCCl)c1ccc(OCc2ccccc2)cc1`, 89%. In the case of `N#CC1(C#N)C(c2ccc(N(CCCl)CCCl)cc2)OC23CCCCC2C1(C#N)C(=N)O3` (stereo not given), the growth was 105%. `Nc1ccc2c(c1)oc1ccccc12`: the growth is 98.3%.

Turning to `CNC(=O)Oc1ccc(C(C)(C)C)cc1OC(=O)NC`, the growth was 108%. Still for that read-out and setting: to `COc1cc2c(cc1OCCCCn1c(-c3cccs3)nc3ccccc31)N=C[C@@H]1CCCN1C2=O` belongs 0.96% (active); to `CC[C@H](C)[C@H](NC(=O)C12C3C4C1C1C2C3C41NC)C(=O)N(C)[C@H](C[C@@H](OC(C)=O)c1nc(C(=O)N[C@@H](Cc2ccccc2)C[C@H](C)C(=O)OC)cs1)C(C)C` (stereo not given in full), 43.5%; to `COc1ccc(N(CC(=O)NCCC[Te]c2ccccc2)C(=O)CCSC2=C(C)C(=O)c3ccccc3C2=O)cc1`, -57.4% (active).

As for `C[S+]1C=Cc2ccccc2C1c1ccc(Cl)cc1` (stereo not given), the growth is 118%. Take `CC(C)[C@]12O[C@H]1[C@@H]1O[C@]13[C@]1(O[C@H]1C[C@H]1c4c(C(=O)c5ccccc5)oc(OC(=O)c5ccccc5)c4CC[C@@]13C)[C@@H]2O`: the growth was 15.2%. In the case of `CN(C)CC(C(=O)Cc1ccccc1)c1ccccc1` (stereo not given), the growth is 133%. On the same count and under the same terms, the figure for `O=C1C=C2C(=CCOC2O)O1` (stereo not given) is 41.5%; for `Clc1ccc(N2COOC3(OOC2)C2CC4CC(C2)CC3C4)cc1` it is 70.4%. In the case of `Nc1ccc2c(c1)Cc1cc(Br)ccc1-2`, the growth was 110%. The same measure, in the same setting: to `O=c1[nH]c2ccc([N+](=O)[O-])cc2c(=O)o1` belongs 101%; to `CN1CC(CNC(=O)OCc2ccccc2)CC2c3cccc4c3c(cn4C)CC21` (stereo not given), 64.6%; to `NC(=O)c1c(Br)n(C2OC(CO)C(O)C2O)c2ncnc(N)c12` (stereo not given), 24.4%. With `Cc1cc(N(CCCl)CCCl)ccc1/C=N\NC(=O)c1ccncc1`, the growth was 54.5%. Take `COC(=O)CCC1=C(C)c2cc3[n-]c(cc4nc(cc5[n-]c(cc1n2)c(CCC(=O)OC)c5C)C=C4C)cc3C.[Cd+2]`: the growth is 103%. The same measure, in the same setting: to `CCCC(C)C1(CC)C(=O)NC(=O)N(C)C1=O` (stereo not given) belongs 109%.

For the molecule `CC(=O)c1ccc(C(=O)NCC2CCC3(CC2)OOC2(CCCCC2)OO3)cc1`, the growth is 70%.
